The source of these data is PubChem BioAssay (NCI).

The structures appear in SMILES notation. This is part of a sample that, as a whole, favours compounds with a hit. Of some 79,000 tested, about 15% had one in any assay. A number with no mark means an inactive call. Activity calls are given as the source filed them. No stated cut-off is given here; in the data, active means growth inhibition above about 70%; inactive means the rest.

Experiment [1] in a line: NCI Yeast Anticancer Drug Screen. Data for the rad50 strain (AID 155).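 Further: 0% = growth of vehicle-only cultures of the same strain.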 To be noted: S. cerevisiae rad50 strain growth inhibition; at 50.0 µM; stronger effect = higher value. Summed up: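 Inhibition values express reduced yeast growth in compound-treated cultures relative to vehicle-treated controls.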
Experiment [2] is described as follows: NCI Yeast Anticancer Drug Screen. Data for the mec2-1 strain (AID 157). The following applies: S. cerevisiae mec2-1 strain, at 50.0 µM, stronger effect = higher value. In outline:
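Strain: mec2-1 (DNA repair/cell cycle alteration). Compound exposure, then growth measured; inhibition expressed relative to vehicle.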

Experiment [3] can be described thus: NCI Yeast Anticancer Drug Screen. Data for the sgs1 mgt1 strain (AID 161).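 Further: 0% = growth of cultures given vehicle only.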 To be noted: S. cerevisiae sgs1 mgt1 strain, at 50.0 µM, stronger effect = higher value. In outline: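 Genetically altered yeast, compound exposure, growth inhibition relative to vehicle.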
Experiment [4] can be described thus: NCI Yeast Anticancer Drug Screen. Data for the cln2 rad14 strain (AID 165).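 Further: 0% = growth equal to vehicle treated cultures.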 The following applies: S. cerevisiae cln2 rad14 strain, at 50.0 µM, stronger effect = higher value. In outline:
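Compounds are applied to the cln2 rad14 yeast strain, and growth is then compared with that of vehicle-treated cultures to give inhibition.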

The nature of experiment [5]: NCI Yeast Anticancer Drug Screen. Data for the bub3 strain (AID 167). To be noted: S. cerevisiae bub3 mutant strain, at 50.0 µM, stronger effect = higher value. Summed up:
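Steps: expose the mutant yeast strain to compound; grow alongside vehicle-treated cultures; measure growth; express inhibition against the vehicle cultures.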

A short description of experiment [6]: NCI Yeast Anticancer Drug Screen. Data for the mlh1 rad18 strain (AID 175). To be noted: S. cerevisiae mlh1 rad18 strain growth inhibition; at 50.0 µM; stronger effect = higher value. In outline:
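Read-out is yeast growth inhibition, calculated against vehicle-only controls. The compound was applied to a strain engineered with DNA damage repair alterations.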

With `CC(NCc1cc(O)c(CNC(C)c2ccccc2)cc1O)c1ccccc1` (stereo unspecified), the growth inhibition is 4.55% in experiment [1]; 0.4% in experiment [2]; 17.1% in experiment [3]; 25.2% in experiment [4]; 12.4% in experiment [5]; 1.95% in experiment [6].

Turning to `OCCNc1ncnc2nc[nH]c12`, the growth inhibition in experiment [1] is -17.9%; in experiment [2] it was -3.5%; in experiment [3], -12.5%; in experiment [4] it was 65.5%; in experiment [5], -46.5%; in experiment [6], 2.5%.

Take `CC(=O)CCC(=O)CC(=O)CCC(=O)Nc1cc(Cl)ccc1Cl`: the growth inhibition was 15.3% in experiment [1]; 24.2% in experiment [2]; 19.9% in experiment [3]; 31.2% in experiment [4]; 2.5% in experiment [5]; 6.2% in experiment [6].

On to `CCCC(=O)SCC[N+](C)(C)C`, for which the growth inhibition is -10.2% in experiment [1]; -48.3% in experiment [2]; 15.4% in experiment [3]; 21.6% in experiment [4]; -13.3% in experiment [5]; 4.5% in experiment [6].

With `CC(NNC(=S)N1CC2CCC(CC2)C1)c1cccc[n+]1[O-]` (stereo unspecified), the growth inhibition is 93.1% (active) in experiment [1]; 37.4% in experiment [2]; 92.5% (active) in experiment [3]; 84.7% (active) in experiment [4]; 48.8% in experiment [5]; 59.6% in experiment [6].

Consider `COc1cc(/C=N/NC2=NCCCN2)ccc1O`, for which the growth inhibition in experiment [1] is 28.7%; in experiment [2], 13.2%; in experiment [3], 7.75%; in experiment [4], -16.2%; in experiment [5], 0.7%; in experiment [6] it was 17.4%.

Consider `CC1(C)C(=O)C(C)(C)C(=O)C(C)(C)C1=O`, for which the growth inhibition is 2.45% in experiment [1]; -15.7% in experiment [2]; 5.4% in experiment [3]; 16.9% in experiment [4]; 11.3% in experiment [5]; -0.3% in experiment [6].

`COC(=O)CC1(O)C=CC(=O)c2ccccc21` (stereo unspecified): the growth inhibition in experiment [1] was 2.35%; in experiment [2] it was -6.65%; in experiment [3] it was -3.8%; in experiment [4], -25.9%; in experiment [5] it was 44%; in experiment [6], -5.7%.

Consider `CCC(=O)n1ncc2ccc([N+](=O)[O-])cc21`, for which the growth inhibition in experiment [1] is 3.45%; in experiment [2], 5.15%; in experiment [3] it was -2.8%; in experiment [4], -105%; in experiment [5] it was -4.45%; in experiment [6], -7.5%.

With `O=c1c(-c2ccc(O)cc2)coc2cc(O)cc(O)c12`, the growth inhibition in experiment [1] was 8.85%; in experiment [2], -6.15%; in experiment [3], 18.1%; in experiment [4], 3.65%; in experiment [5] it was 11.4%; in experiment [6] it was 5%.

Turning to `O=C1CCN(Cc2ccco2)C(=O)N1`, the growth inhibition is 1% in experiment [1]; -12.3% in experiment [2]; 10.9% in experiment [3]; -41% in experiment [4]; -5.7% in experiment [5]; 10.2% in experiment [6].

In the case of `O=CN1CCN(c2ccc3ccc(=O)[nH]c3n2)CC1`, the growth inhibition in experiment [1] was -4.45%; in experiment [2], -24.2%; in experiment [3] it was 19.5%; in experiment [4], 9%; in experiment [5] it was -5.05%; in experiment [6] it was -14.2%.

`Cn1c(=O)c2c(nc(Cl)n2Cc2ccc([N+](=O)[O-])cc2)n(C)c1=O`: the growth inhibition in experiment [1] was -2.35%; in experiment [2], 20%; in experiment [3], -2.55%; in experiment [4], -39.3%; in experiment [5], 20.1%; in experiment [6], 1%.

Take `CC(=O)OC1CCC2(C)C3=C(C(=O)CC2C1(C)C)C1(C)CCC(C(C)CCCC(C)C)C1(C)CC3` (stereo unspecified): the growth inhibition was 0.3% in experiment [1]; 1.6% in experiment [2]; -25.4% in experiment [3]; 3.15% in experiment [4]; 4.3% in experiment [5]; -0.6% in experiment [6].

Turning to `O=[N+]([O-])c1ccc(CC(Cl)c2ccccn2)cc1` (stereo unspecified), the growth inhibition was 18.9% in experiment [1]; 9.85% in experiment [2]; 19.1% in experiment [3]; -11.4% in experiment [4]; 22.2% in experiment [5]; 42.2% in experiment [6].

Take `Nc1nc2nc(N=Nc3ccccc3)[nH]c2c(=O)[nH]1`: the growth inhibition is 21.5% in experiment [1]; -1.9% in experiment [2]; 8.3% in experiment [3]; 9.25% in experiment [4]; 5.45% in experiment [5]; 8.9% in experiment [6].

Consider `CC(Nc1cnccn1)Nc1cnccn1`, for which the growth inhibition in experiment [1] was -3.1%; in experiment [2], -3.55%; in experiment [3], -0.4%; in experiment [4], -23.4%; in experiment [5], -5.2%; in experiment [6] it was 1.05%.

Turning to `Nc1ccc(S(=O)(=O)Nc2nc(CN3CCCCC3)cs2)cc1`, the growth inhibition in experiment [1] was 7.25%; in experiment [2], -2.5%; in experiment [3], 3.3%; in experiment [4], -38.5%; in experiment [5], -1.4%; in experiment [6], -7.85%.

Consider `CCN(CC)C(=O)c1ccc[n+](CCC(N)=O)c1`, for which the growth inhibition was -1.05% in experiment [1]; -17.8% in experiment [2]; -3% in experiment [3]; 14.8% in experiment [4]; -8.5% in experiment [5]; 6.6% in experiment [6].

Turning to `Clc1ccc(N=CNc2ccc(Cl)cc2)cc1`, the growth inhibition in experiment [1] is -10.2%; in experiment [2], -2.85%; in experiment [3] it was -6.55%; in experiment [4] it was -14.2%; in experiment [5], 43.2%; in experiment [6], -2.35%.

Consider `Nc1nc2sc3ccccc3c(=O)n2n1`, for which the growth inhibition in experiment [1] is -10.7%; in experiment [2], -31.9%; in experiment [3], 11.5%; in experiment [4], 19.1%; in experiment [5] it was -3.2%; in experiment [6], -9.85%.
